Results: PubChem BioAssay AID463173 (ICCB-Longwood Screening Facility, Harvard Medical School, 2010)
Among all 52,000 compounds or so, about 4,300 (8.3%) were called active. The sample holds actives, similar compounds and a random draw of the others, so the mix is not that of the screen. No stated cut-off is given here; in the data, active means survival mostly below about 52% (no sharp cut-off); inactive means mostly above about 56%.

Test system: DeltatarO mutant
Experiment: growth inhibition of S. aureus wild type versus tarO mutant, primary screen, teichoic acid synthesis inhibitors, RN4220, OD600 (AID 463173)
Settings: OD600, 18 h, active compounds read low, screened at 18.75 µg/mL (by protocol)

Structure (SMILES) | survival
Cc1ccc(NS(=O)(=O)c2ccc3nc(-c4ccccc4)[nH]c3c2)c(Cl)c1 | 76% (inactive)
Cc1ccc(-n2c(=O)c3ccc(C(=O)NCc4ccco4)cc3n(Cc3ccc(Cl)cc3)c2=O)cc1 | 77% (inactive)
COC(=O)c1ccc([C@@H]2Nc3c(cccc3C(F)(F)F)[C@@H]3C=CC[C@@H]32)cc1 | -3% (active)
COc1ccc(-c2cc(C(F)(F)F)n3nc(-c4ccc(Cl)cc4)cc3n2)cc1OC | 48% (inactive)
COc1ccc2oc(-c3cccc(NC(=O)c4sc5c([N+](=O)[O-])cccc5c4Cl)c3)nc2c1 | 77% (inactive)
CCc1cccc(-n2nnc(-c3nsc(NC(=O)c4ccc(C)cc4)n3)c2C)c1 | 54% (inactive)
COc1cc2nc(Nc3cccc(C)c3)nc(N)c2cc1OC | 67% (inactive)
Cc1ccc(-n2ncc(C(=O)NCCCN3CCN(C)CC3)c2C2CCN(C(=O)OC(C)(C)C)CC2)cc1 | 96% (inactive)
Cc1cc(C)c2c(CC(=O)N(Cc3ccc(N(C)C)cc3)Cc3ccco3)coc2c1 | 42% (active)
Cc1cc(OCC(=O)Nc2sc3c(c2C#N)CCC(C)C3)ccc1Cl (stereo unspecified) | 78% (inactive)
CC(C)CCOc1ccc(C(=O)Nc2sc3c(c2C#N)CCCCC3)cc1 | 127% (inactive)
Cc1ccc2nc(SCc3nc(-c4ccccc4C)no3)[nH]c2c1 | 25% (active)
COC(=O)c1ccc(C(=O)OC)c(NC(=O)c2cc3nc(-c4ccc(C)cc4)cc(C(F)(F)F)n3n2)c1 | 83% (inactive)
O=C1c2ccccc2-c2onc3c(Br)cc(NC4CCCCC4)c1c23 | 101% (inactive)
COc1ccc(CNC(=O)CSc2nc3ccccc3nc2Cc2ccccc2OC)cc1 | 70% (inactive)
c1nc(N2CCCC2)c2c3c(sc2n1)CCC3 | 70% (inactive)
Cc1ccc(NC(=O)Cn2c(=O)n(CC(=O)NCCc3ccccc3)c(=O)c3ccccc32)cc1C | 67% (inactive)
CCOC(=O)c1c(NC(=O)/C=C/c2ccc(Cl)cc2)sc2c1CCC(C)C2 (stereo unspecified) | 44% (active)
Cc1cc(C)c(C#N)c(N2CCN(c3cccc(C)c3C)CC2)n1 | 106% (inactive)
CCc1ccc(OCCn2c(C3CC(=O)N(Cc4ccc(F)cc4)C3)nc3ccccc32)cc1 (stereo unspecified) | 3% (active)
COc1ccccc1N(CC(=O)Nc1ccccc1C(F)(F)F)S(=O)(=O)c1ccc(C)cc1 | 64% (inactive)
Cc1cccc(CCNc2ncnc3onc(-c4ccc(Cl)cc4)c23)c1 | 33% (active)
COc1cc(CN(C(=O)COc2ccccc2Cl)c2ccccn2)cc(OC)c1OC | 72% (inactive)

Structure (SMILES) | survival
CCOc1ccc(NC(=O)CC2C(=O)N(c3ccc(Cl)cc3)C(=O)N2Cc2cccs2)cc1 (stereo unspecified) | 81% (inactive)
O=C(CN1c2ccccc2S(=O)(=O)c2ccccc21)Nc1ccccc1Cl | 57% (inactive)
CCc1nnc(NC(=O)c2nc(SCc3cccc(C)c3)ncc2Cl)s1 | 5% (active)
CCc1nc2ccc(C(=O)NCCc3ccc(SC)cc3)cc2nc1CC | 76% (inactive)
CCOC(=O)c1c(C)c(-c2ccccc2)n(CC(=O)Nc2cc(C)cc(C)c2)c1C | 80% (inactive)
COc1ccc(Cl)cc1-n1c(CCC(=O)O)ccc1-c1ccc(C)cc1 | 73% (inactive)
COC(=O)C1CCN(S(=O)(=O)c2cc3c4c(c2)C(C)C(=O)N4CCC3)CC1 (stereo unspecified) | 99% (inactive)
O=C(Nc1nnc(S(=O)(=O)N2CCCc3ccccc32)s1)c1ccccc1Br | 17% (active)
O=C(c1ccc(Cl)cc1)N1CCN(CCc2ccncc2)CC1 | 103% (inactive)
CCN(Cc1nc(-c2cccc(C)c2)no1)S(=O)(=O)c1ccc(C)cc1 | 43% (active)
NC(=O)CSc1nnnn1C1CCCCC1 | 71% (inactive)
CC(=O)Nc1nonc1-c1nnc(SCc2ccccc2F)n1C | 46% (inactive)
Cc1ccc(NC(=O)CN2C(=O)C(C)(C)c3ccccc32)cc1 | 78% (inactive)
Cc1ccc(C(=O)COC(=O)CCCC(=O)Nc2cc(C(F)(F)F)ccc2Cl)cc1C | 54% (inactive)
COc1ccc(N2CC(NC(=O)c3ccc(S(=O)(=O)N4CCCC4)cc3)CC2=O)cc1 (stereo unspecified) | 112% (inactive)
Cc1cc(C)c2c(=O)cc(C(=O)Nc3c(C)n(C)n(-c4ccccc4)c3=O)oc2c1 | 65% (inactive)
Cc1nc2c(C(=O)N(C)Cc3ccccc3)c[nH]n2c(=O)c1Cc1ccc(Cl)cc1 | 88% (inactive)
Cc1ccccc1CNC(=O)c1ccc2nc(C(C)C)oc2c1 | 83% (inactive)
CCOCCc1nn2c(=O)cc(COC(=O)Cc3ccccc3)nc2s1 | 17% (active)
CC(C)NC(=O)C1CCN(C(=O)N2CC(C)Oc3ccccc32)CC1 (stereo unspecified) | 72% (inactive)
CCOC(=O)CSc1nc(-c2ccccc2)cc(C(F)(F)F)c1C#N | 70% (inactive)
CCC(Sc1nc2ncccc2o1)C(=O)Nc1ccc(OC)c(OC)c1 (stereo unspecified) | 79% (inactive)
CCc1nc2c(cnn2-c2ccc(C)cc2)c(=O)n1-c1ccc(C)cc1 | 47% (inactive)

Structure (SMILES) | survival
CC(=O)c1cccc(NC(=O)c2nc(-c3ccccc3)n(-c3cccc(C)c3)n2)c1 | 64% (inactive)
O=S(=O)(NCC(c1cccs1)S(=O)(=O)c1ccccc1)c1ccc(F)cc1 (stereo unspecified) | 46% (active)
Fc1ccc(Cc2cn3cc(-c4ccc(F)cc4)nc3s2)cc1 | 61% (inactive)
COC(=O)c1ccc(C(=O)OC)c(NC(=O)c2ccc(-c3ccccc3)s2)c1 | 126% (inactive)
CCOc1ccc(C(=O)c2oc3ccccc3c2NC(=O)c2cc(=O)c3ccc(C)cc3o2)cc1 | 134% (inactive)
Cc1cc(=O)c2c(ccc3ccccc32)[nH]1 | 91% (inactive)
CCOc1ccc(CC(=O)Nc2c(C(=O)c3ccccc3)oc3ccc(Cl)cc23)cc1OCC | 48% (inactive)
O=C(Nc1ccc(Br)cc1)c1ccc(F)c(S(=O)(=O)NC2CCCCCC2)c1 | 84% (inactive)
O=C(Nc1cc(C(F)(F)F)ccc1Cl)c1cc(-c2cccs2)nc2ccccc12 | 86% (inactive)
Cc1cccc(C(=O)NCC(=O)OCc2cc(=O)n3nc(CC(C)C)sc3n2)c1 | 105% (inactive)
CCc1nc2ccccc2n2c(-c3ccccc3)c3c(=O)n(C)c(=O)n(C)c3c12 | 75% (inactive)
COc1ccc(Cl)cc1NC(=O)CCn1c(=O)oc2ccccc21 | 40% (active)
COC(=O)c1ccc(NC(=O)NC(C)c2c(-n3cccc3)sc(C)c2C)cc1 (stereo unspecified) | 52% (inactive)
CCc1ccc(Sc2cc(C(=O)O)c3ccccc3n2)cc1 | 78% (inactive)
CN(c1ccc(C(=O)NCC2CCCO2)cc1)S(C)(=O)=O (stereo unspecified) | 74% (inactive)
CSc1ccc(NC(=O)N2C3CCC2CC(O)(c2cccnc2)C3)cc1 (stereo unspecified) | 79% (inactive)
Cc1nc2ccn(Cc3cccnc3)c(=O)c2cc1C(=O)N1CCN(c2ccccc2)CC1 | 105% (inactive)
COc1cccc(-n2c(-c3ccc(Cl)cc3)cc3c2CC(C)(C)CC3=O)c1 | 35% (active)
O=C(NC1CCCCC1)c1ccc2c(c1)sc1nc(-c3ccc(F)cc3)cn12 | 62% (inactive)
Cc1cc(Nc2cccc(Cl)c2)nc2ccc(NC(=O)Cc3cccc(C(F)(F)F)c3)cc12 | 64% (inactive)
O=C1c2[nH]nc(-c3ccccc3O)c2C(c2cccc(O)c2)N1Cc1cccnc1 (stereo unspecified) | 95% (inactive)
CC1=C(C(=O)Nc2ccc(C)cc2Cl)C2(CCCCCC2)OC1=O | 89% (inactive)
COc1ccc(Cn2c(=O)c3oc4ccccc4c3n(Cc3cccc(C(F)(F)F)c3)c2=O)cc1 | 73% (inactive)

Structure (SMILES) | survival
Cc1ccc(CSCCNC(=O)CN(c2cccc(C)c2C)S(=O)(=O)c2ccccc2)cc1 | 52% (inactive)
CCN(CC)S(=O)(=O)c1nnc(NC(=O)c2ccc(Br)cc2)s1 | 44% (active)
COc1ccc2cc(C(=O)NCc3ccc4c(c3)CCN4C(=O)c3ccc(F)cc3)[nH]c2c1 | 86% (inactive)
COC(=O)c1cnc(N2CCN(c3ccc(F)cc3)CC2)c2ccccc12 | 80% (inactive)
O=C(NC1CC(=O)N(c2ccc(Cl)cc2)C1)c1cccs1 (stereo unspecified) | 71% (inactive)
Cc1cc(C)n(C2CC(=O)N(N(C)C)C2=O)n1 (stereo unspecified) | 92% (inactive)
COc1cc(Cl)c(C)cc1NC(=O)Cn1ncc2c3ccccc3n(Cc3ccccc3)c2c1=O | 83% (inactive)
CCOCCc1nnc(NC(=O)C(=O)c2cc(C)n(-c3ccc(Cl)cc3)c2C)s1 | 60% (inactive)
O=c1oc2ccccc2c(N2CCN(c3ccccc3F)CC2)c1CN1CCCC1 | 89% (inactive)
CC(C)(C)OC(=O)N1CC=C2C(C1)C(c1cccc(F)c1)C(C#N)=C(N)C2(C#N)C#N (stereo unspecified) | 79% (inactive)
Cc1ccc(-c2nc(CS(=O)CC(=O)N3CCN(c4cccc(Cl)c4)CC3)c(C)o2)cc1 (stereo unspecified) | 46% (inactive)
O=C(c1cccc(Cl)c1)N1c2ncnn2C2(CCCCC2)[C@@H]2CCCC[C@@H]21 | 80% (inactive)
O=C(NCCc1ccccc1)c1ccc2c(c1)CCN2S(=O)(=O)c1ccccc1 | 38% (active)
Cc1ccc(NC(=O)c2sc3nc(-c4cc5ccccc5oc4=O)[nH]c(=O)c3c2C)c(C)c1 | 39% (active)
Cn1nc(C(=O)NCc2ccccc2)c2c1-c1ccccc1S(=O)(=O)C2 | 85% (inactive)
CCOc1ccc(CC(=O)Nc2c(C(=O)c3ccc(C)cc3)oc3ccccc23)cc1OCC | 52% (inactive)
Cc1ccccc1Cn1nnc2c(=O)[nH]c(C3CCCN(C(=O)c4ccc(F)cc4)C3)nc21 (stereo unspecified) | 114% (inactive)
Cc1ccc(Cc2nc3ccccc3nc2SCC(=O)N2CCN(c3ccccc3F)CC2)cc1 | 49% (inactive)
CSc1nc(NNC(=O)c2ccco2)c2c3c(sc2n1)COC(C)(C)C3 | 81% (inactive)
Cc1nc2sccn2c1-c1csc(Nc2cccc(Cl)c2C)n1 | 15% (active)
CCOC(=O)c1cnc2ccc(Cl)cc2c1Nc1ccc(OCC)cc1 | -5% (active)
Cc1ccc(CCNC(=O)CCCn2nc(C)c3c(C)n(-c4ccccc4)nc3c2=O)cc1 | 87% (inactive)
